Bioassay records as filed in PubChem.
aSyn 5UTR act: Activators via SNCA 5'UTR binding, MLPCN | activity score, % (tested at 7.5 µM), hits read low | AID 1814 | alpha-synuclein 5'UTR reporter, activators screen | actives 7.1% (n = 300,000); in the data active = activity score below about -60%
Active calls of the source: *. These entries were drawn from the full list.

SMILES	aSyn 5UTR act
N=C(N)c1ccc(OCCCCCOc2ccc(C(=N)N)cc2)cc1	67
COCc1cc(C)nc2sc(C(=O)Nc3nccs3)c(N)c12	-121*
COc1ccc2cnn(-c3ccc(OC(F)(F)Cl)cc3)c(=O)c2c1OC	-70*
O=C(c1ccc(Cl)cc1)c1cnc2ccccn12	-126*
Cc1nc(-c2ccc(NC(=O)CC(C)C)cc2)cs1	-143*
CSc1ccccc1OCc1cc(C(=O)N2CCSCC2)no1	-113*
CN1CCN(C(=S)c2ccc(-c3cccc(Cl)c3Cl)o2)CC1	-113*
O=[N+]([O-])c1ncccc1OCc1ccc(Cl)c(Cl)c1	-121*
CC(=O)Nc1ccc(NC(=S)NC(=O)c2cc3ccccc3o2)cc1	-71*
CC1CCC(=C(C#N)c2nc(-c3cc4ccccc4oc3=O)cs2)CC1 (stereo not drawn)	-258*
NC(=Nc1ccc(Br)cc1)c1ccccc1	-75*
O=C(c1ccccc1)c1c[nH]c2cc3c(cc2c1=O)OCCO3	-67*
CC(=O)c1sc(NC(=O)c2ccc(Cl)cc2)nc1C	-108*
COCC1CCCN(C(=O)c2cc(COc3cncc(Cl)c3)on2)C1 (stereo not drawn)	-137*
COc1ccc(CCn2c(=N)c(C(=O)N3CCN(C)CC3)cc3c(=O)n4ccccc4nc32)cc1	-65*
COC(=O)Cn1c(=NC(=O)c2ccc(Cl)s2)sc2cc(F)ccc21	-111*
CCOc1ccc2[nH]c(C(=O)N/N=C/c3ccccc3OC)cc2c1	-116*
O=C(NC1=NCCS1)C12CC3CC(C1)CC(C(=O)NC1=NCCS1)(C3)C2	-71*
CC(/C=C/c1ccccc1)=N\NC(N)=S	-100*
O=C(CCc1ccccc1)Nc1ccc(F)cc1F	-68*
Cc1ccnc(N(C(=O)c2cccs2)C(=O)c2cccs2)c1	-157*
Cc1cc(/C=N/Nc2nc(N)ncc2[N+](=O)[O-])c(C)n1-c1cccc(C(F)(F)F)c1	-117*
CCOC(=O)N1CCN(C(=O)CSCC(=O)Nc2nc(-c3ccc(OC)cc3)cs2)CC1	-97*
CCOc1ccc(C(=O)c2ccc(OCC)c(N)c2)cc1N	-70*
CC1CCN(c2ccc(NC(=O)c3cccnc3Cl)cc2)CC1	-69*
SMILES	aSyn 5UTR act
CN(C)c1ccc(N=Nc2ccccc2C(=O)OCC(=O)N(C)c2ccccc2)cc1	-83*
CCNc1nnc(-c2ccc(C)cc2)o1	-80*
COc1ccc(C(=O)N=c2sc3c(C)ccc(OC)c3n2C)cc1	-115*
CC1(C(=O)OCC(=O)c2c[nH]c3ccccc23)CC1(Cl)Cl (stereo not drawn)	-260*
COc1ccc(NC(=O)NC2CCCCCCC2)cc1	-139*
CN(C)S(=O)(=O)c1cccc(NC(=O)c2cc3ccccc3o2)c1	-122*
Cc1ccc(C(C)C)c(OCc2nc(-c3nonc3N)no2)c1	-92*
COc1ccc2c(c1)CC/C2=N\OC(=O)c1ccccc1OC	-65*
COc1cccc(C(=O)Nc2ccc(N3CCN(C(=O)c4cccs4)CC3)cc2)c1	-162*
CCOC(=O)c1oc2cccc(O)c2c1C	-81*
Cc1cccc(C(=O)NC(C(=O)Nc2nc(-c3ccccn3)cs2)C(C)C)c1 (stereo not drawn)	81
CCc1sc(C(=O)Nc2cccc(C(C)=O)c2)cc1C	-77*
CCOC(=O)N/N=C(\C)c1cccs1	-67*
CN(c1ccc(O)cc1)c1nc(O)c(C2=c3ccccc3=NC2=O)s1	-155*
O=C(NCc1ccco1)c1nc2ccccc2s1	-107*
O=C(Nc1ccn(Cc2ccccc2)n1)c1ccc(F)cc1	-120*
CSc1nc(Oc2ccc3ccccc3c2)c2sccc2n1	82
Cc1cccc(-c2nnc3n2N=C(c2ccccc2)CS3)c1	63
O=C(/C=C/c1ccc(-c2cccc([N+](=O)[O-])c2)o1)N1CCOCC1	-110*
Cc1nc(Nc2ccc3c(c2)OCCO3)c2c(C)c(C)sc2n1	-72*
Cc1ccc(NC(=O)C(C)SCc2ccccc2)cc1 (stereo not drawn)	-87*
COc1cccc2c1C(=O)c1c(O)c3c(c(O)c1C2=O)C[C@@](O)(C(=O)CO)C[C@@H]3O[C@H]1C[C@H](N)[C@@H](O)[C@H](C)O1	109
Brc1cccc2sc(N3CCCC3)nc12	-75*
COc1ccc(CC(=O)Nc2cccc(-c3nnc(-c4cccc(C)c4)o3)c2)cc1OC	-187*
CCc1ccc(Nc2n[n+](-c3ccccc3)c(-c3ccc(OCc4ccccc4)cc3)s2)cc1	-62*
SMILES	aSyn 5UTR act
O=C(NCc1ccco1)c1ccc(Oc2ccccc2)cc1	-87*
CCC(=O)NCCc1nc2cc(NC(=O)c3ccc(OC)cc3)ccc2n1C	-119*
c1ccc(N2CCN(c3nc4cc5c(cc4s3)OCCO5)CC2)cc1	-157*
O=C(Nc1cccc(-c2cnc3ccccc3n2)c1)c1cccc(NC(=O)c2ccco2)c1	-95*
COc1cccc2oc3ccc(C#CC4(N)CCCCC4)cc3c(=O)c12	-62*
Cc1nn(C)c(=O)c(N)c1-c1cc(-c2ccc(Cl)c(Cl)c2)n[nH]1	-71*
Cc1c(NC(=O)c2ccc([N+](=O)[O-])o2)cccc1-c1nc2ncccc2o1	-228*
Cc1nn(-c2ccccc2)c(Cl)c1/C=N/NC(=O)c1ccnn1C	-108*
CCCN1C(=O)c2cc(C(=O)NC3CCCCCC3)ccc2C1O (stereo not drawn)	-81*
Cc1cccc(Nc2ccc([N+](=O)[O-])cn2)c1	-87*
COc1ccc(-c2cc(C(=O)Nc3ccc(C)c(N)c3)c3ccccc3n2)cc1	-82*
CC1(C)Cc2c(sc(NC(=O)c3ccco3)c2C(=O)O)CO1	-81*
Cc1ccc(Nc2c(-c3ccco3)nc3ccccn23)cc1	-83*
COc1ccc(-c2csc(Nc3ccc(C)cn3)n2)cc1OC	-120*
O=C(Nc1nc(-c2ccc(-c3ccccc3)cc2)cs1)C1CCCO1 (stereo not drawn)	-65*
Cc1cccc(OCC(=O)Nc2cccc3nsnc23)c1	-82*
CC(=O)c1ccc(NC(=O)CNCc2cccs2)cc1	-134*
Cc1c(/C=C/C(=O)c2ccccc2)cnn1C	-123*
CC(=O)c1cccc(NC(=S)NC(=O)c2ccc(C)cc2Cl)c1	-70*
COc1ccc(S(=O)(=O)N2Cc3ccccc3CC2C(=O)Nc2nccs2)cc1OC (stereo not drawn)	-149*
Cc1cccc(NC(=O)c2ccccc2O)c1C	-174*
COc1ccc(C(=O)C(OC(=O)c2ccccc2Cl)c2ccccc2)cc1 (stereo not drawn)	-104*
CCOc1ccccc1C1CC(=O)Nc2cc3c(cc21)OCCO3 (stereo not drawn)	92
COc1ccc(C2C(C(=O)c3cccs3)=C(O)C(=O)N2c2nncs2)cc1 (stereo not drawn)	-108*
CCc1cc(CNC(=O)CCc2nnc(CCCc3ccccc3)o2)on1	-129*
SMILES	aSyn 5UTR act
CCOC(=O)/C=C(/C)N1N=C(c2ccc(OC)cc2)CC1c1cccc([N+](=O)[O-])c1 (stereo not drawn)	-166*
CCC(=O)Nc1nc(-c2ccccc2)ns1	-211*
C=CC(C)(C)c1c(O)c(CC=C(C)C)c(O)c2c(=O)c3ccc(O)c(O)c3oc12	73
O=C(Nc1cccc(F)c1)c1ccc(Br)o1	-66*
Cc1cccc(-n2ncc3c(NNC(=O)c4ccco4)ncnc32)c1	-133*
Cc1ccc2c(c1)COc1c3ccc(C(=O)N[C@@H](C)CO)cc3nn1-2	-154*
COc1ccc(C2=NC(c3ccccc3)CO2)cc1 (stereo not drawn)	-118*
O=C(Nc1ccc2nn(-c3ccccc3)nc2c1)c1cccs1	-178*
Cc1ccc(Cn2c(O)c(N=NC(=S)Nc3ccccc3F)c3cc(S(=O)(=O)N4CCOCC4)ccc32)cc1	66
COc1cccc(-c2nnn(CC(=O)N3CCCCC3)n2)c1	-74*
O=C(O)c1ccc(-c2nc(-c3ccc(Cl)cc3Cl)cs2)cc1	-179*
COc1ccc(C(=O)CCc2ccccc2)c(O)c1	-107*
Cc1ccc(Nc2ncnc(-n3cccc3)n2)cc1Cl	-125*
Cc1ccc(OCC(=O)Nc2ccc(F)cc2)cc1C	-74*
CCOc1ccc(-c2cc(C(=O)N3CCN(C)CC3)c3ccccc3n2)cc1	-136*
O=c1oc2ccccc2cc1-c1cn2ccccc2n1	98
